HP1b chromo inh – HTS for Inhibitors of HP1-beta Chromodomain Interactions with Methylated Histone Tails. AlphaScreen HP1-beta / biotin-H3K9me3 peptide binding. Potency, µM (titrated, usually from 114 µM), hits mostly inhibitors. 0.56% of 390,000 active. AID 540317, 2011; further: nearly all actives have a fitted effect of over 70% in size
Target sequence (P83916 whole entry, looked up): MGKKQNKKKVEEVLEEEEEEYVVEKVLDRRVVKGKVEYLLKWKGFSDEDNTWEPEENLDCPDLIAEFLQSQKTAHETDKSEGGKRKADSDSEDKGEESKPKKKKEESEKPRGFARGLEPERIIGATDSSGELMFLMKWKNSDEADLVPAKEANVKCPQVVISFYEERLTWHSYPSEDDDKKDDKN
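AlphaScreen: HP1-beta (50 nM) preformed 30 min with biotin-H3(1-18)K9me3 peptide (50 nM) in PBS pH 7.4, 0.01% Tween-20. Compound added for 30 min at RT, then streptavidin donor/nickel chelate acceptor beads (10 ug/mL) for 30 min.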
JMJD2A Tudor – qHTS Assay for Inhibitors of JMJD2A-Tudor Domain | Lysine-specific demethylase 4A (Homo sapiens), O75164 | AlphaScreen JMJD2A-Tudor / H3K4me3 peptide binding | Potency, µM (doses to about 114 µM), usual class: inhibitors | 4.4% of 390,000 active | AID 504339, 2011; further: nearly all actives have a fitted effect of over 50% in size
BAZ2B inh – qHTS Assay for Inhibitors of BAZ2B | Bromodomain adjacent to zinc finger domain protein 2B (Homo sapiens), Q9UIF8 | AlphaScreen BAZ2B-H3K14Ac peptide displacement | Potency, µM (doses to about 114 µM), most hits filed as inhibitors | 4.4% of 360,000 active; further: nearly all actives have a fitted effect of over 60% in size
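Protein-peptide AlphaScreen: BAZ2B 50 nM, b-H3K14Ac 50 nM, 1x PBS pH 7.4 + 0.01% Tween-20. Preincubation 30 min RT; cpd 30 min RT (top 110 uM); beads 20 min RT, light-protected.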
L3MBTL1 inh – qHTS Assay for the Inhibitors of L3MBTL1; Lethal(3)malignant brain tumor-like protein 1 (Homo sapiens), Q9Y468; AlphaScreen L3MBTL1–H3K9me1 peptide binding; Potency, µM (highest dose often 57.1 µM), usual class: inhibitors; 0.66% of 230,000 active; further: nearly all actives have a fitted effect of over 60% in size
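AlphaScreen proximity signal between nickel-chelate acceptor and streptavidin donor beads (final 10 ug/mL) reports binding of 50 nM L3MBTL1 to 75 nM biotin-H3 K9me1 peptide; complex incubated with compounds 30 min at room temperature; cefsulodin titration as control.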
G9a block – qHTS Assay for Inhibitors of Histone Lysine Methyltransferase G9a | Histone-lysine N-methyltransferase EHMT2 (Homo sapiens), Q96KQ7 | G9a H3K9 monomethylation, AlphaScreen, 2 h | Potency, µM (top dose mostly 102 µM), hits mostly inhibitors | 8.8% of 350,000 active; further: nearly all actives have a fitted effect of over 75% in size
Target sequence (Q96KQ7 913-1193 limits assumed): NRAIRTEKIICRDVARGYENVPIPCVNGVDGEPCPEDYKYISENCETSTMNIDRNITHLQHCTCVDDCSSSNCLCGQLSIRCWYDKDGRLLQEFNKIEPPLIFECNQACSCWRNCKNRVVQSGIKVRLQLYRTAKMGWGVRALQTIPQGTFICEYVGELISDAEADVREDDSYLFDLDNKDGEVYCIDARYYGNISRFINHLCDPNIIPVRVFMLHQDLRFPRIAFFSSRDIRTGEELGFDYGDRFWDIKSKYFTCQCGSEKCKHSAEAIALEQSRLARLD
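Methyltransferase reactions run at room temperature for 2 h (20 nM enzyme, 500 nM biotin-H3K9 peptide, 20 uM SAM) after a 15 min compound preincubation; product detected by AlphaScreen beads and anti-H3K9me1 antibody.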
A number is an active result; [ ] = remark or other dose. Shown are actives, neighbours in structure and some others; about 11% of the full set was active somewhere. The call rests on the fitted dose curve; in most records, active means well fitted inhibition curve with a large enough effect; inconclusive means small, poorly fitted or top-dose-only effect; inactive means no such curve, though single readings can be large or run the other way.

Results for O=C(Nc1sc2c(c1C(=O)NCc1ccco1)CCCC2)c1cc(=O)c2ccccc2o1 ?
HP1b chromo inh: inactive; JMJD2A Tudor: inactive; BAZ2B inh: inactive; G9a block: inactive

Results for CC1Cc2ccccc2N1S(=O)(=O)c1nnc(NC(=O)c2cccc(F)c2)s1 (stereo not given) ?
HP1b chromo inh: inactive; JMJD2A Tudor: inactive; BAZ2B inh: inactive; G9a block: inactive

Results for O=C(Nc1ccc(N2CCN(Cc3ccccc3)CC2)cc1)c1ccco1 ?
HP1b chromo inh: inactive; JMJD2A Tudor: inconclusive; BAZ2B inh: inactive; G9a block: 79µM

What do the screens show for `CCN(CC)CCNC(=O)c1cc(Nc2ccc(OC)c(OC)c2)nc2ccccc12`?
HP1b chromo inh: inactive; JMJD2A Tudor: inconclusive; BAZ2B inh: 39.8µM; G9a block: 70.8µM

What do the screens show for `O=C(NCCCO)/C(=C\c1ccco1)NC(=O)c1ccco1`?
HP1b chromo inh: inactive; JMJD2A Tudor: inactive; BAZ2B inh: inactive; L3MBTL1 inh: inactive; G9a block: 71µM

Results for Oc1c(C2=NCCNC(C(F)(F)F)=C2)ccc2ccccc12 ?
HP1b chromo inh: inconclusive; JMJD2A Tudor: 50.1µM; BAZ2B inh: 25.1µM; L3MBTL1 inh: inactive; G9a block: inactive

How did CCCN1C(C(=O)c2ccccc2)=C(OC(=O)COc2ccc(C)cc2)c2ccccc2S1(=O)=O do in these assays?
HP1b chromo inh: inactive; JMJD2A Tudor: inconclusive; BAZ2B inh: inconclusive; G9a block: inconclusive

Results for COC(=O)Nc1ccc([N+](=O)[O-])cc1OC ?
HP1b chromo inh: inactive; JMJD2A Tudor: inactive; BAZ2B inh: inactive; L3MBTL1 inh: inactive; G9a block: inactive

What do the screens show for `CO/N=C/c1ccc(N2CCN(C(=O)c3ccc(F)cc3)CC2)c([N+](=O)[O-])c1`?
HP1b chromo inh: inactive; JMJD2A Tudor: inconclusive; BAZ2B inh: inconclusive; L3MBTL1 inh: inactive; G9a block: 45µM

How did O=C(NCCCn1ccnc1)/C(=C\c1ccco1)NC(=O)c1ccco1 do in these assays?
HP1b chromo inh: inactive; JMJD2A Tudor: inactive; BAZ2B inh: 89µM; G9a block: inconclusive

How did CCOc1cc(C2C(C(=O)OC)=C(C)NC3=C2C(=O)c2ccccc23)ccc1OC (stereo not given) do in these assays?
HP1b chromo inh: inconclusive; JMJD2A Tudor: inactive; BAZ2B inh: inactive; G9a block: inconclusive

What do the screens show for `CCOc1ccccc1N(C)C(=O)c1c2c(nc3ccccc13)C(=O)N(C1CCCCC1)C2`?
HP1b chromo inh: inactive; JMJD2A Tudor: inactive; BAZ2B inh: inactive; G9a block: inactive

What do the screens show for `CCOCCCNCC(=O)N1CCN(S(=O)(=O)c2ccc(C)cc2)CC1`?
HP1b chromo inh: inactive; JMJD2A Tudor: 4µM; BAZ2B inh: 79µM; L3MBTL1 inh: inactive; G9a block: 4.5µM

What do the screens show for `N#C/C(=N/Nc1ccccc1[N+](=O)[O-])C(N)=S`?
HP1b chromo inh: inactive; JMJD2A Tudor: inactive; BAZ2B inh: inactive; G9a block: 1.1µM

How did CC(=O)N1c2ccc(S(=O)(=O)N3CCC(C(=O)NC(C)c4ccccc4)CC3)cc2CC1C (stereo not given) do in these assays?
HP1b chromo inh: inactive; JMJD2A Tudor: inactive; BAZ2B inh: inactive; L3MBTL1 inh: inactive; G9a block: inconclusive

How did CNC(=O)c1c(NC(=O)c2ccco2)sc2c1CCCC2 do in these assays?
HP1b chromo inh: inactive; JMJD2A Tudor: inactive; BAZ2B inh: inactive

What do the screens show for `O=C1C(NS(=O)(=O)c2ccccc2)=C(N2CCN(c3ccc(F)cc3)CC2)C(=O)c2ccccc21`?
HP1b chromo inh: 10µM; JMJD2A Tudor: inconclusive; BAZ2B inh: 4µM; L3MBTL1 inh: inconclusive; G9a block: 5.6µM

How did COc1ccc(-n2c(-c3cnccn3)n[nH]c2=S)cc1 do in these assays?
HP1b chromo inh: inactive; JMJD2A Tudor: 8.9µM; BAZ2B inh: inconclusive; L3MBTL1 inh: inactive; G9a block: 5µM

Results for CC(C)c1nnc(SCC(=O)NCCC2=CCCCC2)n1N ?
HP1b chromo inh: inconclusive; JMJD2A Tudor: inactive; BAZ2B inh: inactive; G9a block: 8.9µM

What do the screens show for `Cc1cccc(OCC(=O)Nc2ccc(S(=O)(=O)Nc3ccccn3)cc2)c1`?
HP1b chromo inh: inactive; JMJD2A Tudor: inactive; BAZ2B inh: inactive; L3MBTL1 inh: inactive; G9a block: inactive

Results for O=C(Nc1ccccc1C(F)(F)F)C1CCN(c2nnc(-n3cccc3)s2)CC1 ?
HP1b chromo inh: inactive; JMJD2A Tudor: inactive; BAZ2B inh: inactive; G9a block: inactive

What do the screens show for `Cc1ccc(S(=O)(=O)NN=C2C3CC4CC(C3)CC2C4)cc1[N+](=O)[O-]`?
HP1b chromo inh: inactive; JMJD2A Tudor: inactive; BAZ2B inh: inactive; L3MBTL1 inh: inactive; G9a block: 22µM

What do the screens show for `N[C@@H](CCS(=O)O)C(=O)O`?
G9a block: inactive

How did Cc1cccc(C(=O)OC2CCOC2=O)c1C (stereo not given) do in these assays?
HP1b chromo inh: inactive; JMJD2A Tudor: inactive; BAZ2B inh: inactive; G9a block: inactive

What do the screens show for `CCN(CC)S(=O)(=O)c1ccc(C(=O)OCC(=O)NCc2ccco2)cc1`?
HP1b chromo inh: inactive; JMJD2A Tudor: inconclusive; BAZ2B inh: 50µM; L3MBTL1 inh: inactive; G9a block: inconclusive

How did CC1=C(C(=O)OCc2ccccc2)C(c2ccc([N+](=O)[O-])cc2)NC(=O)N1CCCC(=O)O (stereo not given) do in these assays?
HP1b chromo inh: inactive; JMJD2A Tudor: inactive; BAZ2B inh: inactive; L3MBTL1 inh: inactive; G9a block: 45µM

Results for CC1CCN(Cc2cc(=O)oc3ccc(C(C)C)cc23)CC1 ?
HP1b chromo inh: inactive; JMJD2A Tudor: inactive; BAZ2B inh: inactive; G9a block: inactive

How did CC(=O)Nc1cc(C(=O)O)ccc1S(=O)(=O)c1ccc(C)cc1 do in these assays?
HP1b chromo inh: inactive; JMJD2A Tudor: inactive; BAZ2B inh: inactive; L3MBTL1 inh: inactive; G9a block: 50µM

What do the screens show for `CCOc1ccc(CNC(=O)c2cc3c(=O)n(Cc4cccs4)ccc3nc2C)cc1`?
HP1b chromo inh: inactive; JMJD2A Tudor: inactive; BAZ2B inh: inconclusive; G9a block: inactive

How did CCCCCN1CN(S(=O)(=O)c2cccs2)c2nc3ccccc3nc21 do in these assays?
HP1b chromo inh: inactive; JMJD2A Tudor: inactive; BAZ2B inh: inactive; L3MBTL1 inh: inactive; G9a block: 28µM

What do the screens show for `O=C(CSc1ccccc1C(=O)O)c1ccccc1`?
HP1b chromo inh: inactive; JMJD2A Tudor: inactive; BAZ2B inh: inactive; G9a block: inactive

How did N#Cc1ccc(N2C(=O)[C@@H]3C(C(=O)c4ccc5ccccc5n4)=NN[C@@H]3C2=O)cc1 do in these assays?
HP1b chromo inh: inactive; JMJD2A Tudor: inactive; BAZ2B inh: inconclusive; L3MBTL1 inh: inactive; G9a block: inconclusive

Results for O=C1c2ccccc2C(Nc2ccccc2)N1c1cccnc1 (stereo not given) ?
HP1b chromo inh: inactive; JMJD2A Tudor: inactive; BAZ2B inh: inactive; G9a block: inactive
